Results taken from the supplement of paper PMC8728848.
This excerpt belongs to a sample that is enriched for the strongest signals.

Tests used:
Assay in all cases: glycan array binding signal (z-score within array); higher = stronger binding
Details in all cases: glycan notation: IUPAC condensed, linker removed
[1] = biological target: Fuc(a1-2)Gal(b1-3)GalNAc(b1-3)Gal(a1-4)Gal(b1-4)Glc
Summary of the method: (§1)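 The binding signal is a Z-score computed within each array. Data were drawn from 3228 arrays in the Consortium for Functional Glycomics database, restricted to those with a known protein sequence. Scores were averaged over arrays of the same protein sequence at different concentrations or buffers, and over linkers, and negative values can be taken as non-binding.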

[2] = biological target: Fuc(a1-2)Gal(b1-3)GlcNAc(b1-3)GalNAc
Summary of the method: as §1

[3] = biological target: Fuc(a1-2)Gal(b1-3)[Fuc(a1-4)]GlcNAc(b1-2)Man(a1-3)[Fuc(a1-2)Gal(b1-3)[Fuc(a1-4)]GlcNAc(b1-2)Man(a1-6)]Man(b1-4)GlcNAc(b1-4)[Fuc(a1-6)]GlcNAc(b1-4)[Fuc(a1-6)]GlcNAc
Summary of the method: as §1

[4] = biological target: Fuc(a1-2)Gal(b1-4)[Fuc(a1-3)]GlcNAc(b1-2)Man(a1-3)[Fuc(a1-2)Gal(b1-4)[Fuc(a1-3)]GlcNAc(b1-2)Man(a1-6)]Man(b1-4)GlcNAc(b1-4)[Fuc(a1-6)]GlcNAc
Summary of the method: as §1

[5] = biological target: Fuc(a1-2)[Gal(a1-4)]Gal(b1-4)GlcNAc
Summary of the method: as §1

[6] = biological target: Fuc(a1-3)[Gal3S(b1-4)]GlcNAc
Summary of the method: as §1

Fuc(a1-4)GlcNAc = biological target: Fuc(a1-4)GlcNAc
Summary of the method: as §1

[7] = biological target: Gal(a1-3)Gal(b1-4)[Fuc(a1-3)]GlcNAc
Summary of the method: as §1

Gal(a1-4)GlcNAc = biological target: Gal(a1-4)GlcNAc
Summary of the method: as §1

Gal(b1-3)Gal = biological target: Gal(b1-3)Gal
Summary of the method: as §1

Gal(b1-3)GlcNAc(b1-2)Man = biological target: Gal(b1-3)GlcNAc(b1-2)Man
Summary of the method: as §1

[8] = biological target: Gal(b1-3)GlcNAc(b1-3)Gal(b1-4)[Fuc(a1-3)]GlcNAc
Summary of the method: as §1

[9] = biological target: Gal(b1-3)GlcNAc(b1-3)Gal(b1-4)[Fuc(a1-3)]GlcNAc(b1-6)[Gal(b1-3)GlcNAc(b1-3)]Gal(b1-4)Glc
Summary of the method: as §1

Gal(b1-4)Glc = biological target: Gal(b1-4)Glc
Summary of the method: as §1

[10] = biological target: Gal(b1-4)GlcNAc(b1-3)Gal(b1-4)GlcNAc(b1-3)GalNAc
Summary of the method: as §1

[11] = biological target: Gal(b1-4)GlcNAc(b1-3)GalNAc
Summary of the method: as §1

Gal3S(b1-4)GlcNAc = biological target: Gal3S(b1-4)GlcNAc
Summary of the method: as §1

[12] = biological target: Gal3S(b1-4)[Fuc(a1-3)]GlcNAc
Summary of the method: as §1

GalNAc(a1-3)Gal = biological target: GalNAc(a1-3)Gal
Summary of the method: as §1

GalNAc(b1-3)GalNAc = biological target: GalNAc(b1-3)GalNAc
Summary of the method: as §1

GalNAc(b1-3)GlcNAc = biological target: GalNAc(b1-3)GlcNAc
Summary of the method: as §1

[13] = biological target: GalNAc3S(b1-4)[Fuc(a1-3)]GlcNAc
Summary of the method: as §1

[14] = biological target: GlcNAc(a1-4)Gal(b1-3)GlcNAc
Summary of the method: as §1

[15] = biological target: GlcNAc(b1-3)Gal(b1-3)GalNAc
Summary of the method: as §1

GlcNAc(b1-3)Gal(b1-4)Glc = biological target: GlcNAc(b1-3)Gal(b1-4)Glc
Summary of the method: as §1

[16] = biological target: GlcNAc(b1-3)Gal(b1-4)GlcNAc(b1-2)Man(a1-3)[GlcNAc(b1-3)Gal(b1-4)GlcNAc(b1-2)Man(a1-6)]Man(b1-4)GlcNAc(b1-4)[Fuc(a1-6)]GlcNAc
Summary of the method: as §1

[17] = biological target: GlcNAc(b1-3)Gal(b1-4)GlcNAc(b1-3)Gal(b1-4)GlcNAc(b1-2)Man(a1-3)[GlcNAc(b1-3)Gal(b1-4)GlcNAc(b1-3)Gal(b1-4)GlcNAc(b1-2)Man(a1-6)]Man(b1-4)GlcNAc(b1-4)[Fuc(a1-6)]GlcNAc
Summary of the method: as §1

[18] = biological target: GlcNAc(b1-3)Gal(b1-4)GlcNAc(b1-3)Gal(b1-4)GlcNAc(b1-2)[GlcNAc(b1-3)Gal(b1-4)GlcNAc(b1-3)Gal(b1-4)GlcNAc(b1-6)]Man(a1-6)[GlcNAc(b1-3)Gal(b1-4)GlcNAc(b1-3)Gal(b1-4)GlcNAc(b1-2)Man(a1-3)]Man(b1-4)GlcNAc(b1-4)[Fuc(a1-6)]GlcNAc
Summary of the method: as §1

[19] = biological target: GlcNAc(b1-3)Gal(b1-4)GlcNAc(b1-3)Gal(b1-4)GlcNAc(b1-3)Gal(b1-4)GlcNAc(b1-2)Man(a1-3)[GlcNAc(b1-3)Gal(b1-4)GlcNAc(b1-3)Gal(b1-4)GlcNAc(b1-3)Gal(b1-4)GlcNAc(b1-2)Man(a1-6)]Man(b1-4)GlcNAc(b1-4)[Fuc(a1-6)]GlcNAc
Summary of the method: as §1

[20] = biological target: GlcNAc(b1-3)Gal(b1-4)GlcNAc(b1-3)Gal(b1-4)GlcNAc(b1-3)Gal(b1-4)GlcNAc(b1-2)[GlcNAc(b1-3)Gal(b1-4)GlcNAc(b1-3)Gal(b1-4)GlcNAc(b1-3)Gal(b1-4)GlcNAc(b1-6)]Man(a1-6)[GlcNAc(b1-3)Gal(b1-4)GlcNAc(b1-3)Gal(b1-4)GlcNAc(b1-3)Gal(b1-4)GlcNAc(b1-2)Man(a1-3)]Man(b1-4)GlcNAc(b1-4)[Fuc(a1-6)]GlcNAc
Summary of the method: as §1

GlcNAc(b1-3)GalNAc = biological target: GlcNAc(b1-3)GalNAc
Summary of the method: as §1

[21] = biological target: GlcNAc(b1-4)[GlcNAc(b1-6)]GalNAc
Summary of the method: as §1

GlcNAc(b1-6)GalNAc = biological target: GlcNAc(b1-6)GalNAc
Summary of the method: as §1

[22] = biological target: Man(a1-2)Man(a1-3)[Man(a1-2)Man(a1-6)]Man(a1-6)[Man(a1-2)Man(a1-2)Man(a1-3)]Man
Summary of the method: as §1

[23] = biological target: Man(a1-2)Man(a1-6)[Man(a1-3)]Man(a1-6)[Man(a1-2)Man(a1-2)Man(a1-3)]Man(b1-4)GlcNAc(b1-4)GlcNAc
Summary of the method: as §1

[24] = biological target: Man(a1-3)[Man(a1-6)]Man(a1-6)[Man(a1-3)]Man(b1-4)GlcNAc(b1-4)GlcNAc
Summary of the method: as §1

[25] = biological target: Man(a1-3)[Man(a1-6)]Man(b1-4)GlcNAc(b1-4)GlcNAc
Summary of the method: as §1

[26] = biological target: Neu5Ac(a2-3)Gal(b1-3)GlcNAc
Summary of the method: as §1

[27] = biological target: Neu5Ac(a2-3)Gal(b1-3)GlcNAc(b1-2)[Neu5Ac(a2-3)Gal(b1-3)GlcNAc(b1-4)]Man(a1-6)[Neu5Ac(a2-3)Gal(b1-3)GlcNAc(b1-2)Man(a1-3)]Man(b1-4)GlcNAc(b1-4)GlcNAc
Summary of the method: as §1

[28] = biological target: Neu5Ac(a2-3)Gal(b1-4)GlcNAc(b1-2)Man
Summary of the method: as §1

[29] = biological target: Neu5Ac(a2-3)Gal(b1-4)GlcNAc(b1-2)Man(a1-3)[Neu5Ac(a2-6)Gal(b1-4)GlcNAc(b1-2)Man(a1-6)]Man(b1-4)GlcNAc(b1-4)GlcNAc
Summary of the method: as §1

[30] = biological target: Neu5Ac(a2-3)Gal(b1-4)GlcNAc(b1-3)Gal(b1-4)GlcNAc(b1-6)[Gal(b1-3)]GalNAc
Summary of the method: as §1

[31] = biological target: Neu5Ac(a2-3)Gal(b1-4)GlcNAc(b1-6)[Neu5Ac(a2-3)Gal(b1-3)]GalNAc
Summary of the method: as §1

[32] = biological target: Neu5Ac(a2-3)Gal6S(b1-4)[Fuc(a1-3)]GlcNAc
Summary of the method: as §1

[33] = biological target: Neu5Ac(a2-6)Gal(b1-4)GlcNAc
Summary of the method: as §1

[34] = biological target: Neu5Ac(a2-6)Gal(b1-4)GlcNAc(b1-2)Man(a1-3)[Man(a1-6)]Man(b1-4)GlcNAc(b1-4)GlcNAc
Summary of the method: as §1

[35] = biological target: Neu5Ac(a2-6)Gal(b1-4)GlcNAc(b1-2)Man(a1-3)[Neu5Ac(a2-3)Gal(b1-4)GlcNAc(b1-2)Man(a1-6)]Man(b1-4)GlcNAc(b1-4)GlcNAc
Summary of the method: as §1

[36] = biological target: Neu5Ac(a2-8)Neu5Ac(a2-3)Gal(b1-3)GalNAc(b1-4)[Neu5Ac(a2-8)Neu5Ac(a2-3)]Gal(b1-4)Glc
Summary of the method: as §1

[37] = biological target: Neu5Gc(a2-3)Gal(b1-3)[Fuc(a1-4)]GlcNAc
Summary of the method: as §1

[38] = biological target: Neu5Gc(a2-3)Gal(b1-4)GlcNAc
Summary of the method: as §1

[39] = biological target: Neu5Gc(a2-3)Gal(b1-4)[Fuc(a1-3)]GlcNAc
Summary of the method: as §1

B1: LysMD3 (Homo sapiens), Q7Z3D4 (protein)
chain: MAGRHQNRSFPLPGVQSSGQVHAFGNCSDSDILEEDAEVYELRSRGKEKVRRSTSRDRLDDIIVLTKDIQEGDTLNAIALQYCCTVADIKRVNNLISDQDFFALRSIKIPVKKFSSLTETLCPPKGRQTSRHSSVQYSSEQQEILPANDSLAYSDSAGSFLKEVDRDIEQIVKCTDNKRENLNEVVSALTAQQMRFEPDNKNTQRKDPYYGADWGIG
glycan array binding signal (z-score) [1]: 0.086 | glycan array binding signal (z-score) [2]: 0.587 | glycan array binding signal (z-score) [3]: 0.341 | glycan array binding signal (z-score) [4]: 1.97 | glycan array binding signal (z-score) [5]: 2.84 | glycan array binding signal (z-score) [6]: -0.081 | glycan array binding signal (z-score) (Fuc(a1-4)GlcNAc): 0.681 | glycan array binding signal (z-score) [7]: 0.873 | glycan array binding signal (z-score) (Gal(a1-4)GlcNAc): 0.113 | glycan array binding signal (z-score) (Gal(b1-3)Gal): 0.706 | glycan array binding signal (z-score) (Gal(b1-3)GlcNAc(b1-2)Man): 1.23 | glycan array binding signal (z-score) [8]: 2.15 | glycan array binding signal (z-score) [9]: -0.547 | glycan array binding signal (z-score) (Gal(b1-4)Glc): -0.555 | glycan array binding signal (z-score) [10]: -0.073 | glycan array binding signal (z-score) [11]: 0.375 | glycan array binding signal (z-score) (Gal3S(b1-4)GlcNAc): -0.699 | glycan array binding signal (z-score) [12]: 0.294 | glycan array binding signal (z-score) (GalNAc(a1-3)Gal): 0.335 | glycan array binding signal (z-score) (GalNAc(b1-3)GalNAc): 1.67 | glycan array binding signal (z-score) (GalNAc(b1-3)GlcNAc): 1.85 | glycan array binding signal (z-score) [13]: -0.424 | glycan array binding signal (z-score) [14]: 0.45 | glycan array binding signal (z-score) [15]: 1.5 | glycan array binding signal (z-score) (GlcNAc(b1-3)Gal(b1-4)Glc): 0.983 | glycan array binding signal (z-score) [16]: 1.83 | glycan array binding signal (z-score) [17]: 1.8 | glycan array binding signal (z-score) [18]: 1.87 | glycan array binding signal (z-score) [19]: 1.68 | glycan array binding signal (z-score) [20]: 2.41 | glycan array binding signal (z-score) (GlcNAc(b1-3)GalNAc): -0.639 | glycan array binding signal (z-score) [21]: 0.46 | glycan array binding signal (z-score) (GlcNAc(b1-6)GalNAc): 0.427 | glycan array binding signal (z-score) [22]: 0.422 | glycan array binding signal (z-score) [23]: -0.445 | glycan array binding signal (z-score) [24]: -0.113 | glycan array binding signal (z-score) [25]: -0.343 | glycan array binding signal (z-score) [26]: -0.413 | glycan array binding signal (z-score) [27]: -0.094 | glycan array binding signal (z-score) [28]: -0.604 | glycan array binding signal (z-score) [29]: 0.582 | glycan array binding signal (z-score) [30]: -0.924 | glycan array binding signal (z-score) [31]: -0.226 | glycan array binding signal (z-score) [32]: -0.291 | glycan array binding signal (z-score) [33]: -0.353 | glycan array binding signal (z-score) [34]: -1.15 | glycan array binding signal (z-score) [35]: -0.438 | glycan array binding signal (z-score) [36]: 1.66 | glycan array binding signal (z-score) [37]: -0.44 | glycan array binding signal (z-score) [38]: -0.032 | glycan array binding signal (z-score) [39]: -0.174
